The structures appear in SMILES notation. ± gives the standard deviation of the averaged measurements.

The test system of test [1] is DLD1. The test is described as follows: cell viability (CellTiter-Glo) relative to plate median (fraction of plate median); higher = more viable cells. The conditions noted are these: 5 µM; treatment time 24 h; reporter: 7TFP. The gist of the method: (§1)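 After seeding in 384-well plates, colorectal cancer cell lines carrying stable lentiviral TCF/Wnt firefly luciferase reporters (7TFP or TCF4/Wnt) were left 24 h. Library compounds were then added at a final 5 µM for 24 h. A Tecan F500 reader measured firefly luciferase or CellTiterGlo luminescence on parallel plates, with each well normalised to the plate median by webcellHTS2 (additive, no log transformation), and two independent replicates averaged.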
(In general: ATP-based viability assays read luminescence as a measure of living cells.)

Test [2] deals with HCT116. The description is as above. The conditions noted are these: 5 µM; treatment time 24 h; reporter: TCF4/Wnt. The gist of the method: as §1
Test [3] relates to SW480. Described as above. Conditions: 5 µM; treatment time 24 h; reporter: 7TFP. Summed up:
as §1

Test [4] has as its system DLD1. The test is described as follows: TCF/Wnt firefly luciferase reporter signal relative to plate median (fraction of plate median); higher = higher Wnt reporter signal. The conditions noted are these: 5 µM; treatment time 24 h; reporter: 7TFP. Summed up: as §1
For orientation: In a reporter assay the amount or activity of a reporter protein is the signal.

Test [5] has as its system SW480. Described as above. The conditions noted are these: 5 µM; treatment time 24 h; reporter: 7TFP. The gist of the method: as §1

In the case of `CC[C@]1(O)C[C@H]2CN(CCc3c([nH]c4ccccc34)[C@@](C(=O)OC)(c3cc4c(cc3OC)N(C=O)[C@H]3[C@@](O)(C(=O)OC)[C@H](OC(C)=O)[C@]5(CC)C=CCN6CC[C@]43[C@@H]65)C2)C1`, the cell viability in test [1] turned out to be 1.01 ± 0.16; in test [2] it was 0.53 ± 0.064; in test [3], 1.17 ± 0.035. Further, the “TCF/Wnt firefly luciferase reporter signal” value came out at 0.666 ± 0.091 in test [4] and 0.713 ± 0.075 in test [5].

As for `COC(=O)[C@@H]1OC(=O)[C@H]2O[C@@]23[C@@]1(C)CCC1[C@@]2(C)CCC(=O)C(C)(C)C2C[C@@H](OC(C)=O)[C@]13C` (stereo not given in full), the cell viability in test [1] came out at 0.995 ± 0.078; in test [2] it was 1.1 ± 0.085; in test [3] it was 1.01 ± 0.034. Besides, the “TCF/Wnt firefly luciferase reporter signal” value was found to be 0.994 ± 0.037 in test [4] and 0.967 ± 0.038 in test [5].

Consider `CCn1cc(C(=O)O)c(=O)c2cc(F)c(N3CCN(C)CC3)cc21`, for which the cell viability in test [1] is 1 ± 0.04; in test [2], 1.015 ± 0.0071; in test [3], 0.982 ± 0.018. Further, the results for the “TCF/Wnt firefly luciferase reporter signal” value in test [4] and in test [5] were 1.19 ± 0.035 and 1.05 ± 0.078, respectively.

For the compound `C[N+](C)(C)CC(=O)O`, the results for the cell viability in test [1], in test [2] and in test [3] were 0.9965 ± 0.005, 0.98 ± 0.042 and 0.926 ± 0.036, respectively. In addition, the “TCF/Wnt firefly luciferase reporter signal” value in test [4] was 0.906 ± 0.1; in test [5] it was 0.9215 ± 0.0064.

For the compound `CC(C)c1ncc(Cc2ccccc2)[nH]c1=O` [Phevalin], the cell viability came to 1.14 ± 0.22 in test [1], 1.07 ± 0.014 in test [2] and 1.004 ± 0.0078 in test [3]. Further, the “TCF/Wnt firefly luciferase reporter signal” value in test [4] stood at 0.982 ± 0.019; in test [5] it was 0.922 ± 0.12.

On to `CC1=C(/C=C/C(C)=C/C=C/C(C)=C/C=C/C=C(C)/C=C/C=C(C)/C=C/C2=C(C)C(=O)[C@@H](O)CC2(C)C)C(C)(C)C[C@H](O)C1=O`, for which the results for the cell viability in test [1], in test [2] and in test [3] were 1.05 ± 0.057, 1.07 ± 0.042 and 1 ± 0.027, respectively. Besides, the “TCF/Wnt firefly luciferase reporter signal” value in test [4] amounted to 1.06 ± 0.11; in test [5], 0.824 ± 0.099.

In the case of `CN(C)c1ccc2nc3ccc(=[N+](C)C)cc-3sc2c1`, the cell viability came out at 1 ± 0.052 in test [1], 0.878 ± 0.021 in test [2] and 1.16 ± 0.071 in test [3]. In addition, the “TCF/Wnt firefly luciferase reporter signal” value in test [4] stood at 1.06 ± 0.078; in test [5], 1.11 ± 0.021.

As for `O=C(/C=C/c1ccc(O)c(O)c1)OCCc1ccccc1`, the cell viability in test [1] was 0.892 ± 0.031; in test [2], 0.94 ± 0.039; in test [3] it was 0.963 ± 0.023. Moreover, the “TCF/Wnt firefly luciferase reporter signal” value stood at 0.948 ± 0.059 in test [4] and 0.9925 ± 0.0078 in test [5].

In the case of `C[C@@H]1CCC[C@H](C)N1NC(=O)c1ccc(Cl)c(S(N)(=O)=O)c1`, the cell viability turned out to be 1.04 ± 0.068 in test [1], 0.9815 ± 0.00071 in test [2] and 0.96 ± 0.0071 in test [3]. The “TCF/Wnt firefly luciferase reporter signal” value in test [4] turned out to be 0.993 ± 0.0099; in test [5], 0.984 ± 0.052.

`COc1ccc(C2CC(=O)c3ccc(OC)cc3O2)cc1` (stereo not given): the cell viability turned out to be 0.994 ± 0.11 in test [1], 1.08 ± 0.021 in test [2] and 1.05 ± 0.05 in test [3]. Besides, the results for the “TCF/Wnt firefly luciferase reporter signal” value in test [4] and in test [5] were 1.05 ± 0.12 and 0.901 ± 0.021, respectively.

For `CC(C(=O)O)c1ccc(C(=O)c2cccs2)cc1` (stereo not given), the cell viability in test [1] was 1.01 ± 0.021; in test [2], 1.025 ± 0.0071; in test [3], 1.02 ± 0.014. For the same compound, the “TCF/Wnt firefly luciferase reporter signal” value in test [4] came to 0.996 ± 0.021; in test [5] it was 0.999 ± 0.072.

For `CC(C)(C)NC[C@H](O)COc1nsnc1N1CCOCC1`, the cell viability in test [1] came to 0.966 ± 0.045; in test [2], 0.992 ± 0.17; in test [3] it was 0.9705 ± 0.0092. Also, the “TCF/Wnt firefly luciferase reporter signal” value in test [4] came out at 0.971 ± 0.084; in test [5], 1.04 ± 0.042.

With `COc1ccc2cc3[n+](cc2c1OC)CCc1cc2c(cc1-3)OCO2`, the cell viability in test [1] was 1.04 ± 0.021; in test [2], 0.984 ± 0.011; in test [3], 1.02 ± 0.091. Further, the “TCF/Wnt firefly luciferase reporter signal” value was found to be 1.1 ± 0.085 in test [4] and 0.954 ± 0.053 in test [5].

On to `Nc1nc(F)nc2c1ncn2[C@@H]1O[C@H](COP(=O)(O)O)[C@@H](O)[C@@H]1O`, for which the cell viability in test [1] stood at 0.987 ± 0.061; in test [2], 0.942 ± 0.019; in test [3], 0.972 ± 0.054. The “TCF/Wnt firefly luciferase reporter signal” value in test [4] was determined as 0.926 ± 0.018; in test [5], 1.04 ± 0.021.

As for `COc1c2ccoc2cc2oc(C)cc(=O)c12`, the cell viability worked out at 0.967 ± 0.016 in test [1], 0.973 ± 0.12 in test [2] and 0.92 ± 0.0042 in test [3]. In addition, the “TCF/Wnt firefly luciferase reporter signal” value came to 0.894 ± 0.012 in test [4] and 0.986 ± 0.034 in test [5].

Take `C[N+](C)(C)CCCCCC[N+](C)(C)C`: the figures for the cell viability in test [1], in test [2] and in test [3] were 1.01 ± 0.027, 0.903 ± 0.022 and 0.93 ± 0.072, respectively. Further, the entries for the “TCF/Wnt firefly luciferase reporter signal” value in test [4] and in test [5] were 1.09 ± 0.21 and 1.1 ± 0.11, respectively.

With `COc1cc(OC)cc(OC)c1`, the cell viability stood at 1.03 ± 0.028 in test [1], 1.02 ± 0.028 in test [2] and 1.015 ± 0.0071 in test [3]. In addition, the “TCF/Wnt firefly luciferase reporter signal” value in test [4] amounted to 1.13 ± 0.028; in test [5], 1.1 ± 0.11.

`CC(C)(C)CC(C)(C)c1ccc(OCCOCC[N+](C)(C)Cc2ccccc2)cc1`: the cell viability amounted to 1.07 ± 0.028 in test [1], 0.99 ± 0.071 in test [2] and 1.05 ± 0.021 in test [3]. Moreover, the “TCF/Wnt firefly luciferase reporter signal” value in test [4] amounted to 0.983 ± 0.081; in test [5] it was 0.897 ± 0.017.

For the compound `NS(=O)(=O)c1cc2c(cc1C(F)(F)F)NC(Cc1ccccc1)NS2(=O)=O` (stereo not given), the cell viability in test [1] was determined as 0.992 ± 0.04; in test [2], 0.969 ± 0.058; in test [3], 0.9875 ± 0.0035. The “TCF/Wnt firefly luciferase reporter signal” value in test [4] is 0.836 ± 0.075; in test [5] it was 0.885 ± 0.064.

Regarding `Cc1noc(NS(=O)(=O)c2ccc(N)cc2)c1C`, the cell viability in test [1] was 0.904 ± 0.0057; in test [2], 1.04 ± 0.13; in test [3], 0.915 ± 0.044. Also, the “TCF/Wnt firefly luciferase reporter signal” value in test [4] is 1.02 ± 0.076; in test [5], 0.984 ± 0.079.

As for `NC(=O)c1ncn([C@@H]2O[C@H](CO)[C@@H](O)[C@H]2O)c1N`, the cell viability in test [1] turned out to be 0.989 ± 0.03; in test [2], 0.947 ± 0.055; in test [3], 0.949 ± 0.04. Moreover, the “TCF/Wnt firefly luciferase reporter signal” value in test [4] was 1 ± 0.012; in test [5] it was 0.927 ± 0.044.

On to `COc1c(O)cc2oc3cc(O)c(CC=C(C)C)c(O)c3c(=O)c2c1CC=C(C)C` [alpha-MANGOSTIN], for which the cell viability in test [1] was 1.055 ± 0.0071; in test [2], 1.15 ± 0.021; in test [3] it was 1.01 ± 0.015. Also, the “TCF/Wnt firefly luciferase reporter signal” value in test [4] amounted to 1.04 ± 0.24; in test [5] it was 0.941 ± 0.076.

As for `CC1(C)CC[C@]2(C)CC[C@]3(C)C(=CC[C@@H]4[C@@]5(C)CC[C@H](O)C(C)(C)[C@@H]5CC[C@]43C)[C@@H]2C1` [beta-AMYRIN], the figures for the cell viability in test [1], in test [2] and in test [3] were 1.01 ± 0.073, 0.962 ± 0.016 and 0.994 ± 0.093, respectively. Also, the “TCF/Wnt firefly luciferase reporter signal” value was 0.913 ± 0.016 in test [4] and 0.9235 ± 0.0021 in test [5].

On to `COc1c2c(c(O)c3c4c(c(C)cc13)C1OC3(C(OC)OC)OC1C(O[C@H]1C[C@@H](O)[C@@](O)(C(C)=O)[C@H](C)O1)(O4)C3(O)CO)C(=O)C(O)CC2O[C@H]1C[C@@](C)(O)[C@H](OC(C)=O)[C@H](C)O1` (stereo not given in full) [Trioxacarcin B], for which the cell viability in test [1] is 1.09 ± 0.29; in test [2] it was 1.11 ± 0.014; in test [3], 1.06. The figures for the “TCF/Wnt firefly luciferase reporter signal” value in test [4] and in test [5] were 0.739 ± 0.21 and 0.893 ± 0.14, respectively.

In the case of `Cc1cccc(C(=O)O)c1O`, the cell viability stood at 1.02 ± 0.039 in test [1], 0.934 ± 0.078 in test [2] and 0.96 ± 0.0099 in test [3]. The “TCF/Wnt firefly luciferase reporter signal” value in test [4] was 0.869 ± 0.12; in test [5], 0.922 ± 0.059.

For the compound `CC(C)NCC(O)c1ccc(O)c(O)c1` (stereo not given), the cell viability in test [1] worked out at 0.963 ± 0.11; in test [2] it was 1.04 ± 0.074; in test [3], 0.999 ± 0.016. In addition, the “TCF/Wnt firefly luciferase reporter signal” value in test [4] was 1.02 ± 0.08; in test [5], 1.1 ± 0.042.

For the compound `C[C@@H]1CC[C@@]23CCC4(C)[C@@](C=CC5[C@@]6(C)CC[C@H](O)C(C)(C)C6CC[C@]54C)(OC2=O)C3[C@H]1C` (stereo not given in full), the cell viability came to 1.025 ± 0.0071 in test [1], 1.04 ± 0.028 in test [2] and 0.993 ± 0.0042 in test [3]. For the same compound, the “TCF/Wnt firefly luciferase reporter signal” value is 1.06 ± 0.18 in test [4] and 0.994 ± 0.023 in test [5].

For the origin of these results see the supplement of paper PMC6522484.
